Only some compounds are listed: those with a hit (about 4.5% of all), similar ones and a draw of the others.
697 NFkB inh = inhibitors of PMA/ionomycin-induced NF-kB reporter, 697 cells, primary screen, B-cell NF-kB inhibitor project, cell-based, luminescence, uHTS | 697 B-cell NF-kB luciferase reporter, 16 h | inhibition, % at 4 µM | 0.33% of 330,000 active | AID 435022, 2010; in the data active means inhibition above about 35%
CSC inhib = cancer stem cell viability inhibitors, primary screen, luminescence; cancer stem cell-like cells viability; inhibition, % at 7.5 µM; 1.1% of 300,000 active; in the data active means inhibition above about 75%; inconclusive means no clear call, values can overlap the other calls; tested in HMLE shEcad cells
Mdm2-MdmX inh = inhibitors of human Mdm2-MdmX association, primary screen, cell-based, luminescence, split luciferase, SaOS-2, uHTS. inhibition, % at 8 µM. 3% of 330,000 active. Protein Mdm4 (Homo sapiens) + E3 ubiquitin-protein ligase Mdm2 (Homo sapiens), …. AID 485346, 2010. SaOS-2 split-luciferase Mdm2/MdmX complementation;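 active means inhibition of at least 50% at 8 µM in the primary screen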
Gli-Sufu block = Gli-Sufu pathway antagonists, primary screen, luciferase luminescence, Sufu-KO-LIGHT cells, uHTS | 0.74% of 340,000 active | Sufu-KO-LIGHT fibroblasts, Gli luciferase reporter luminescence | inhibition, % at 5 µM;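 active means inhibition above about 55%, limit read from the data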;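 further: 0% = DMSO-treated cells and 100% = wells with medium but no cells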
Beta cell apopt = inhibitors of cytokine-induced beta cell apoptosis, primary screen, luminescence | INS-1E cytokine-induced death, ATP luminescence, 48 h; percent of positive-control rescue, neutral wells zero | AID 435005, 2010 | protection from apoptosis, % (no concentration beside the values) | 0.8% of 300,000 active;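 active means Every replicate reaches about 75%, or at least half do and their mean reaches it too, limit read from the data; inconclusive means At least half of replicates reach the limit but their mean does not; inactive means Under half of replicates reach the limit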;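 further: 0% = cytokine-treated negative control wells and 100% = positive control rescue; higher means more ATP so stronger rescue from cytokine killing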
Jurkat NFkB inh = inhibitors of induced NF-kB luciferase reporter, primary screen, TCR NF-kB activation inhibitor project, cell-based, luminescence, uHTS; Jurkat, PMA/ionomycin-induced NF-kB luciferase reporter; inhibition, % at 4 µM; 0.53% of 330,000 active; in the data active means inhibition above about 50%
Starred values were filed as active, the others as inactive; ? = inconclusive; . = no result shown.

SMILES	697 NFkB inh	CSC inhib	Mdm2-MdmX inh	Gli-Sufu block	Beta cell apopt	Jurkat NFkB inh
O=C(/C=C/c1ccco1)Nc1nc(-c2ccc(F)c(F)c2)cs1	-96	3	10	58*	15	-6
O=C(/C=C/c1c[nH]c2ccccc12)c1cccc2ccccc12	-24	87*	31	-1	-2	2
O=C(N/N=C/c1cc([N+](=O)[O-])ccc1O)c1c[nH]c2ccccc12	-20	?	3	0	78*	4
Cc1onc(-c2c(Cl)cccc2Cl)c1C(=O)NNc1ccccc1	34	91*	11	3	-3	23
COc1cc(NC2CCCCC2O)c2nc(-c3ccc(Cl)cc3)ccc2c1 (centres undefined)	-18	?	47	-10	80*	1
Cc1ccc(-c2csc(=Nc3cccnc3)n2CCCN2CCCC2=O)cc1C	-5	-38	9	19	-4	1
COC(=O)c1ccc(/C=C/c2c(-c3ccsc3)sc3ccccc23)cc1	7	94*	19	-2	-3	-18
CC(C)(C)c1cc[n+](C2=C([O-])c3ccccc3C(=O)/C2=N\S(=O)(=O)c2ccccc2)cc1	-8	27	29	0	82*	13
O=C1Cc2ccccc2Sc2ccccc21	15	-5	12	-1	-3	9
Cc1cc(C)c(O)c(NC(=S)NC(=O)Cc2ccccc2)c1	-34	6	-8	12	0	-5
CC(C)CCNC(=O)c1onc(CSc2nc3ccccc3[nH]2)c1C(=O)NCCC(C)C	4	9	41	7	7	13
O=C(Nc1cc(-c2ccccc2)nn1C1CCCCC1)c1ccc(Cl)cc1	-3	.	11	8	97*	6
O=C(COc1cccc(C(F)(F)F)c1)N1CCN(c2ccc(O)cc2)CC1	-62	78*	-7	36	3	-2
COc1ccc(/C=N\Nc2ncc(F)c(N3CCOCC3)n2)cc1OC	19	-6	31	-4	-7	1
CC(C)Cn1c(O)c(N=NC(=O)c2cccc(S(=O)(=O)N3CCCCC3)c2)c2ccccc21	-11	91*	37	10	38	7
NC1=NC(=O)/C(=C\c2ccsc2)S1	11	-2	23	-5	-10	-4
O=C(Nc1ccccc1)Nc1ccc(O)c2ccccc12	-13	98*	29	-22	11	11
CC(C)COC(=O)c1cccc2c1-c1ccccc1/C2=N\O	-28	120*	44	11	-2	2
N/C(=N\N=C/c1ccc(Br)cc1)N/N=C\c1ccc(Br)cc1	17	103*	34	-8	2	8
COc1cc2c(cc1NC(=O)c1cccc(S(=O)(=O)N(C)C)c1)oc1ccccc12	-99	126*	-61	-24	3	-62
C/C(=N\NC(=O)CCc1ccccc1)c1ccc(Br)cc1	10	-4	10	-6	0	5
O=c1[nH]ncn1-c1ccccc1C(F)(F)F	10	-6	-4	7	0	-2
CCCN(c1ccc(OCC)cc1)c1ncnc2nc[nH]c12	7	-7	46	-1	-3	8
CC(=O)C[C@H](O)CC(=O)[C@H]1OC(=O)CCCCCCc2ccccc21	5	.	20	1	-10	-16
OCC[C@H]1C[C@H](O)[C@@H](O)[C@@]2(OCCCc3ccccc32)O1	0	13	4	-6	2	-2
SMILES	697 NFkB inh	CSC inhib	Mdm2-MdmX inh	Gli-Sufu block	Beta cell apopt	Jurkat NFkB inh
COc1ccc(/C=C/c2nc3cc(-c4ccccc4)ccc3o2)cc1O	0	102*	10	4	3	-6
COc1ccc(NC2CCCN(C(=O)CCc3ccncc3)C2)cc1OC (centres undefined)	-5	.	7	-4	2	4
COc1ccc(/C=C2\SC(=S)N(CCCC(=O)Nc3ccccc3C(=O)O)C2=O)cc1OC	8	-4	11	1	-4	23
CN(Cc1ccccc1)CC1C2CCC(C2)C1O (centres undefined)	.	.	.	8	.	.
COCCNC(=O)NC1(C(F)(F)F)Oc2ccc(Cl)cc2O1 (centres undefined)	-19	75*	19	41	-2	15
Cc1n[nH]c(C)c1C(=O)CC1(O)C(=O)N(Cc2ccccc2)c2ccc(Br)cc21 (centres undefined)	-1	-7	-28	-3	-5	17
Cc1ccc(C(=O)OCC(=O)Nc2ccc3c(c2)OCO3)c(O)c1	20	-13	-16	-4	5	-8
CSCCC(NC(N)=O)C(=O)Nc1cccc(S(=O)(=O)N2CCOCC2)c1 (centres undefined)	-6	-2	8	-7	-2	-6
Cc1noc(C)c1S(=O)(=O)Nc1ccccc1N1CCOCC1	1	-5	-11	-3	0	-5
CCC(c1nnnn1Cc1ccco1)N1CCN(c2cc(Cl)ccc2C)CC1 (centres undefined)	-43	94*	-6	14	1	-23
Cc1nn(-c2ccccc2)c(C)c1/C=N/n1c(-c2ccc(C(C)(C)C)cc2)n[nH]c1=S	-2	80*	31	5	2	-2
O=C(NCc1nc2ccccc2[nH]1)C1=C[C@@H](C2CCCCC2)C[C@@H](OCc2ccc(CO)cc2)O1	-16	2	37	-2	106*	12
COc1ccc(C(=O)N/C(=C\c2cn(S(=O)(=O)N(C)C)c3ccccc23)C(=O)NC(C)C)cc1	5	-11	-1	-1	3	8
Cc1cc(Nc2ccc(F)cc2F)n2ncnc2n1	9	-22	14	-5	4	12
O=C1NCCc2c1[nH]c1ccc([N+](=O)[O-])cc21	2	-2	48	-11	-11	-3
Cc1ccc2nc(N(CCCN(C)C)C(=O)c3ccc(S(=O)(=O)N4CCOCC4)cc3)sc2c1	5	0	24	49	5	-7
COCCCNC(=O)CCc1c(C)nc2c(c(C)nn2-c2ccccc2)c1C	10	-5	4	2	-10	-6
Cc1ccc(/C=C/C(=O)c2cc(Br)ccc2OC(=O)c2ccco2)cc1	13	93*	39	-8	8	-3
Cc1cc(C)c[n+](C2=C([O-])c3ccccc3C(=O)/C2=N\S(=O)(=O)c2cccs2)c1	-13	24	13	30	107*	10
COc1ccc(-n2c(C)cc(C(=O)CSc3ccc(NC(C)=O)cc3)c2C)cc1	-33	169*	-63	-29	5	-4
CS(=O)(=O)Nc1ccccc1C(=O)Nc1cccc(Cl)c1	5	76*	31	21	31	-5

Assay outcomes as filed in PubChem BioAssay.
